The text below walks through data of PubChem BioAssay (NCI).

Assay [1] in a line: NCI Yeast Anticancer Drug Screen. Data for the rad50 strain (AID 155).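 Note: 0% = growth of vehicle-only cultures of the same strain.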 Conditions: S. cerevisiae rad50 strain growth inhibition; at 50.0 µM; stronger effect = higher value. Summed up:
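Readout: growth inhibition relative to vehicle-treated cultures. Compound exposure was carried out in a genetically defined yeast strain deficient in DNA damage repair.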

Assay [2] in a line: NCI Yeast Anticancer Drug Screen. Data for the mec2-1 strain (AID 157). The note with it: S. cerevisiae mec2-1 strain, at 50.0 µM, stronger effect = higher value. In short, it runs like this: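 Readout is yeast growth inhibition, normalised to vehicle-treated controls, in the mec2-1 strain exposed to compound.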
The nature of assay [3]: NCI Yeast Anticancer Drug Screen. Data for the sgs1 mgt1 strain (AID 161).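 Note: 0% = growth of cultures given vehicle only.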 Conditions: S. cerevisiae sgs1 mgt1 strain, at 50.0 µM, stronger effect = higher value. Summed up: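 Compounds are added to genetically altered yeast, and growth is compared with cultures given vehicle alone to give percent inhibition.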
A short description of assay [4]: NCI Yeast Anticancer Drug Screen. Data for the cln2 rad14 strain (AID 165).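 Note: 0% = growth equal to vehicle treated cultures.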 The note with it: S. cerevisiae cln2 rad14 strain, at 50.0 µM, stronger effect = higher value. In short, it runs like this:
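Relative to vehicle controls, growth inhibition of compound-treated cln2 rad14 yeast was recorded.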

A short description of assay [5]: NCI Yeast Anticancer Drug Screen. Data for the bub3 strain (AID 167). Conditions: S. cerevisiae bub3 mutant strain, at 50.0 µM, stronger effect = higher value. In short, it runs like this:
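Readout: yeast growth inhibition, expressed relative to vehicle-only wells. The test organism is a mutant strain from a panel with lesions in DNA repair or checkpoint genes.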

Assay [6] in a line: NCI Yeast Anticancer Drug Screen. Data for the mlh1 rad18 strain (AID 175). Conditions: S. cerevisiae mlh1 rad18 strain growth inhibition; at 50.0 µM; stronger effect = higher value. In short, it runs like this:
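Test agents were incubated with a yeast strain of defined genotype (DNA damage repair defect). Inhibition of growth was derived by comparison with vehicle-exposed cultures.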

Structures are written as SMILES. Several values for one entry are separate records, joined by “and”; a condition that tells them apart may be missing. Equal entries are not always repeated. Compounds without any hit were thinned out: in the full panel of roughly 79,000, 15% have a hit. Some compounds were tested as several samples or in several runs, with calls that do not always agree. Activity calls are given as the source filed them. Cut-off read from the data, not from the text of the source: active = growth inhibition above about 70%; inactive = the rest.

As for `COC(=O)/C=C\C(=O)O`, the growth inhibition in assay [1] was -4.95% (inactive) and 5.05% (inactive); in assay [2] it was -4.85% (inactive) and -16.4% (inactive); in assay [3], -1.75% (inactive) and -2.6% (inactive); in assay [4] it was -15.7% (inactive) and -17.2% (inactive); in assay [5], 3.35% (inactive) and -23.7% (inactive); in assay [6] it was 14.2% (inactive) and 8.65% (inactive).
Turning to `COc1cc(C)c2c(ccc3ccccc32)n1`, the growth inhibition in assay [1] was 24.6% (inactive) and 23.9% (inactive); in assay [2] it was 19.5% (inactive) and 24.4% (inactive); in assay [3], 16.5% (inactive) and 11.2% (inactive); in assay [4], -9.35% (inactive) and 21.9% (inactive); in assay [5], 10.2% (inactive) and 16.4% (inactive); in assay [6] it was 61.2% (inactive) and 18.9% (inactive).
As to `O=c1c(O)c(-c2ccc(O)c(O)c2)oc2cc(O)ccc12`, the growth inhibition in assay [1] was -15.2% (inactive) and -57% (inactive); in assay [2] it was -14.6% (inactive) and -40.4% (inactive); in assay [3], -3.25% (inactive) and -24.9% (inactive); in assay [4] it was 0.2% (inactive) and -25% (inactive); in assay [5] it was -15.1% (inactive) and -48.1% (inactive); in assay [6], -3.7% (inactive) and -37.3% (inactive).
Consider `CCCCCCCc1ccc(OC2OC(COC(C)=O)C(OC(C)=O)C(OC(C)=O)C2OC(C)=O)cc1` (configuration not stated), for which the growth inhibition in assay [1] was -7% (inactive) and -26.1% (inactive); in assay [2], -12.1% (inactive) and 13.8% (inactive); in assay [3], -30.4% (inactive) and 1.4% (inactive); in assay [4] it was -7.45% (inactive) and 37.9% (inactive); in assay [5], 5.55% (inactive) and 9.7% (inactive); in assay [6], -6% (inactive) and 10.6% (inactive).
`CN(C)CC1CCCC1=O` (configuration not stated): the growth inhibition is 7.15% (inactive) and 1.25% (inactive) in assay [1]; -0.95% (inactive) and -7.1% (inactive) in assay [2]; 5.8% (inactive) and -22.7% (inactive) in assay [3]; 1.75% (inactive) and 8.6% (inactive) in assay [4]; -0.75% (inactive) and 8.25% (inactive) in assay [5]; 4.6% (inactive) and 11.3% (inactive) in assay [6].
For `O=C(O)CCCCC(=O)O`, the growth inhibition is 2.1% (inactive) and -5.2% (inactive) in assay [1]; -6.65% (inactive) and -1.2% (inactive) in assay [2]; -3.8% (inactive) and -32.5% (inactive) in assay [3]; -30.3% (inactive) and 8% (inactive) in assay [4]; -18.1% (inactive) and -22.1% (inactive) in assay [5]; -5.6% (inactive) and 6.85% (inactive) in assay [6].
Turning to `CC(=O)OCC1OC(n2c(=S)n(-c3ccccc3)c(=O)c3cc(Br)ccc32)C(OC(C)=O)C(OC(C)=O)C1OC(C)=O` (configuration not stated), the growth inhibition in assay [1] is 4.85% (inactive) and -36.2% (inactive); in assay [2], -1.9% (inactive) and -27.9% (inactive); in assay [3], 1.4% (inactive) and -26.9% (inactive); in assay [4] it was 5.25% (inactive) and 15.2% (inactive); in assay [5], -14.6% (inactive) and -0.3% (inactive); in assay [6], 12.5% (inactive) and -19.2% (inactive).
With `CCOC(=O)C(N)CCSC` (configuration not stated), the growth inhibition in assay [1] is -22.8% (inactive) and -14.2% (inactive); in assay [2] it was -14.3% (inactive) and -7.65% (inactive); in assay [3], -13.8% (inactive) and -1% (inactive); in assay [4] it was -39.4% (inactive) and -16.6% (inactive); in assay [5] it was -13.3% (inactive) and -8.95% (inactive); in assay [6] it was -5.05% (inactive) and -17.5% (inactive).
`C/C(=N\O)c1ccccc1`: the growth inhibition in assay [1] is -11.2% (inactive) and 18.9% (inactive); in assay [2], -20.4% (inactive) and -5.5% (inactive); in assay [3] it was -3.5% (inactive) and 13% (inactive); in assay [4], 2.8% (inactive) and -13.4% (inactive); in assay [5], 8.3% (inactive) and -2.6% (inactive); in assay [6] it was -19.9% (inactive) and 14.5% (inactive).
With `O=CC(O)C(O)C(OC1OC(CO)C(O)C(O)C1O)C(O)CO` (configuration not stated) (tested in a mixture with another compound), the growth inhibition is 89.5% (active) and 38% (inactive) in assay [1]; 96.5% (active) and 36.4% (inactive) in assay [2]; 94.3% (active) and 55.4% (inactive) in assay [3]; 93.8% (active) and 78.4% (active) in assay [4]; 98.2% (active) and 80.7% (active) in assay [5]; 95.3% (active) and 49.9% (inactive) in assay [6].
Consider `Nc1cc(=O)[nH][nH]1`, for which the growth inhibition is -11.7% (inactive) and -11.5% (inactive) in assay [1]; -9.65% (inactive) and -5.8% (inactive) in assay [2]; -2.15% (inactive) and -22.4% (inactive) in assay [3]; -5.9% (inactive) and -7.35% (inactive) in assay [4]; -17.8% (inactive) and -0.2% (inactive) in assay [5]; -15.8% (inactive) and -9.2% (inactive) in assay [6].
Take `CC(=O)OC(COC(=O)c1ccccc1)C(OC(C)=O)C(OC(C)=O)C(COC(=O)c1ccccc1)OC(C)=O` (configuration not stated): the growth inhibition in assay [1] is 3.7% (inactive) and 3.5% (inactive); in assay [2] it was -7.8% (inactive) and 2.5% (inactive); in assay [3], -7.65% (inactive) and -9.85% (inactive); in assay [4], -18.9% (inactive) and -21.4% (inactive); in assay [5] it was -3.3% (inactive) and -2.7% (inactive); in assay [6], 5.45% (inactive) and 17% (inactive).
With `CC(C)=CCCC(C)C1CCC2(C)C3=C(CCC12C)C1(C)CCC(O)C(C)(C)C1CC3` (configuration not stated), the growth inhibition in assay [1] is 32.6% (inactive) and 9.75% (inactive); in assay [2], 16.4% (inactive) and 2.65% (inactive); in assay [3] it was 27.6% (inactive) and 20.9% (inactive); in assay [4], 25.9% (inactive) and -0.25% (inactive); in assay [5], 7.8% (inactive) and 15.2% (inactive); in assay [6] it was 23.9% (inactive) and 29.6% (inactive).
For `Cc1ccc(S(=O)(=O)NC(C(=O)O)C(C)C)cc1` (configuration not stated), the growth inhibition in assay [1] was 11.5% (inactive) and -39.5% (inactive); in assay [2] it was 3.75% (inactive) and -12.9% (inactive); in assay [3], -8.8% (inactive) and -51.1% (inactive); in assay [4], -1.2% (inactive) and -20.2% (inactive); in assay [5], 35% (inactive) and -16.2% (inactive); in assay [6], 0.45% (inactive) and -18.9% (inactive).
With `COc1ccc(C(O)c2nccn2C)c(OC)c1` (configuration not stated), the growth inhibition in assay [1] is -17.6% (inactive) and -23.8% (inactive); in assay [2], -3.55% (inactive) and -10.8% (inactive); in assay [3], -0.3% (inactive) and -6.2% (inactive); in assay [4] it was 14.7% (inactive) and 10.1% (inactive); in assay [5], 20.1% (inactive) and 21% (inactive); in assay [6] it was 5.35% (inactive) and -6.35% (inactive).
As for `CC(=O)c1c(O)c(C)c(O)c2c1OC1=CC(=O)C(C(C)=O)C(=O)C12C` (configuration not stated), the growth inhibition in assay [1] is 30.6% (inactive) and 28.6% (inactive) and -0.1% (inactive); in assay [2] it was 21% (inactive) and 17.2% (inactive) and -20.2% (inactive); in assay [3] it was 28.4% (inactive) and 23.8% (inactive) and -25.1% (inactive); in assay [4], 37% (inactive) and 23.2% (inactive) and -19.4% (inactive); in assay [5], 30.4% (inactive) and 24.9% (inactive) and 12.6% (inactive); in assay [6] it was 23.9% (inactive) and 31.6% (inactive) and -25.6% (inactive).
Consider `CCOc1ccc(C(C)=O)cc1`, for which the growth inhibition is 10.7% (inactive) and -0.6% (inactive) in assay [1]; 5.25% (inactive) and 3.75% (inactive) in assay [2]; 5.85% (inactive) and 3.85% (inactive) in assay [3]; 10.9% (inactive) and 1.45% (inactive) in assay [4]; 5.5% (inactive) and 3.65% (inactive) in assay [5]; -2.05% (inactive) and -7.45% (inactive) in assay [6].
